In the library only some 1.8% were active in any assay of this set; here they are far more common.
VDR inh: vitamin D3 receptor (human) inhibition | hit rate 0.93% among 400,000 | VDR-SRC2-3 peptide fluorescence polarization, 2 h | Potency, µM, for inactives: max response, negative = inhibition, hits mostly inhibitors; also: % is scaled to controls: 0 for no effect and ±100 for the full control effect
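Compounds are added to VDR with labelled SRC2-3 coactivator peptide and held 2 h at room temperature. Inhibition of the VDR–peptide interaction is then read as a change in fluorescence polarization.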
Vif-APOBEC3G blk: blocks the Vif interaction with human APOBEC3G; Q9HC16; HeLa A3G-eYFP + Vif (tagged APOBEC3G with the HIV-1 protein that degrades it), YFP fluorescence, overnight; Potency, µM (doses to about 46.1 µM), without a hit: top-dose activity, negative = active, actives largely listed as inhibitors; hit rate 0.076% among 410,000; also: % is scaled to controls: 0 for no effect and ±100 for the full control effect; nearly all actives have a fitted effect of over 60% in size
Target sequence (Q9HC16 whole entry, looked up): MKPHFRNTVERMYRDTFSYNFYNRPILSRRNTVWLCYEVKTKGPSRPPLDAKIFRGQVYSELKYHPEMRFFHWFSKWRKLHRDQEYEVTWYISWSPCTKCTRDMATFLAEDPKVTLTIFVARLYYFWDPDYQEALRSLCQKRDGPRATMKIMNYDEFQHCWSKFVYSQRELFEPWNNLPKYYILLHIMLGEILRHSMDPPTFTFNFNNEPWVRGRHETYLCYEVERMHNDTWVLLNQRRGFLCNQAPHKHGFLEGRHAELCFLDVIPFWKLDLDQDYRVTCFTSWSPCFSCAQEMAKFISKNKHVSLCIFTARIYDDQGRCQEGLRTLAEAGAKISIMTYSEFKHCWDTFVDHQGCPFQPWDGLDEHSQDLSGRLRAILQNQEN
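HeLa cells stably expressing Vif and C-terminally eYFP-tagged A3G, seeded overnight at 37 deg C, then exposed to compound by pintool overnight at 37 deg C. Rise in yellow fluorescence (Ex 488/Em 500-530, Acumen) marks blocked Vif-driven A3G degradation.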
TrxR1 substrate: rat thioredoxin reductase 1 substrate activity; hit rate 0.01% among 390,000; purified TrxR1 substrate turnover, NADPH consumption readout; AID 588456; Potency, µM (series often up to 114 µM), without a hit: at the highest dose activity change, negative = substrate turnover; also: % is scaled to controls: 0 for no effect and ±100 for the full control effect; nearly all actives have a fitted effect of over 50% in size
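Rat TrxR1, dispensed at 90 nM, was prereduced with 400 uM NADPH (final) for 5 min at ~22 deg C, then incubated with compound 15 min before 400 uM selenite. A first-read NADPH fluorescence drop versus no-compound background flagged substrates.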
Vif-APOBEC3F blk: Vif-A3F binding inhibition; HeLa A3F-eYFP + Vif (tagged APOBEC3F with the HIV-1 protein that degrades it), YFP fluorescence increase; Potency, µM (doses to about 46.1 µM), for the others: at the highest dose activity, negative = active; hit rate 0.2% among 390,000; AID 602313; also: % of control where 0% means no effect; nearly all actives have a fitted effect of over 65% in size
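HeLa cells stably expressing Vif plus C-terminally eYFP-tagged A3F were seeded, incubated overnight at 37 deg C, dosed with compound, incubated overnight again at 37 deg C. Yellow fluorescence (Ex 488/Em 500-530) reported blocked Vif-mediated A3F-eYFP degradation.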
TrxR1 inh: inhibitors of rat thioredoxin reductase 1 | O89049 | recombinant rTrxR1, NADPH fluorescence consumption, selenite substrate | hit rate 1% among 390,000 | Potency, µM (highest dose often 114 µM), for inactives: top-dose activity change, negative = inhibition, hits mostly inhibitors; also: % is scaled to controls: 0 for no effect and ±100 for the full control effect; nearly all actives have a fitted effect of over 65% in size
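Rat TrxR1 (90 nM in the dispensed reagent) was pre-reduced with 400 uM NADPH for 5 min at room temperature, then incubated with compound for 15 min. After 400 uM selenite was added, NADPH fluorescence (Ex 340/Em 450 nm) was followed for 8 min.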
Active calls of the source: *; ? = inconclusive; . = no result given; ! = not active in a repeat; [ ] = remark or other dose. Calls follow the shape of the dose curve; as a rule, active = well fitted curve in the direction sought with a large enough effect; inconclusive = small, poorly fitted or top-dose-only effect, or another doubt; inactive = no such curve, though single readings can be large; an effect the other way counts as inactive or inconclusive. Potency is read from the fitted curve at half-maximal effect.

SMILES	VDR inh	Vif-APOBEC3G blk	TrxR1 substrate	Vif-APOBEC3F blk	TrxR1 inh
Cc1ccc(C(=O)NC(=C(Cl)Cl)S(=O)(=O)c2ccc(C)cc2)cc1	-7%	?	-10%	-13%	?
COc1ccc(CNc2cc(-c3ccoc3)ncn2)c(OC)c1	11µM*	.	.	.	.
CCN(CC)c1nc(NC2CCN(C)CC2)c2cc(OC)c(OC)cc2n1	.	.	43%	.	-19%
Cc1ccc(S(=O)(=O)CCCS(=O)(=O)c2ccc(C)cc2)cc1	-5%	-1%	2%	4%	9%
c1csc(CNc2ncnc3ccc(-c4ccoc4)cc23)c1	32µM*!	0%	13%[57.1 µM]	6%	19%[57.1 µM]
Cc1ccc(C(=O)NC(=C(Cl)Cl)S(=O)(=O)c2ccc(Cl)cc2)cc1	-15%	?	-11%	0%	32µM*
COC(=O)[C@H](C)NS(=O)(=O)C1CC1	.	1%	-4%	.	-10%
CC1=C(\C=C/C(C)=C/C=C\C(C)=C\C(=O)O)C(C)(C)CCC1	18µM*	.	.	.	.
COc1ccc([C@@H]2CC(=O)c3c(O)cc(O[C@@H]4O[C@H](CO)[C@@H](O)[C@H](O)[C@H]4O[C@@H]4O[C@@H](C)[C@H](O)[C@@H](O)[C@H]4O)cc3O2)cc1	-13%	.	.	.	.
N#CC(=Cc1ccc(-c2ccccc2)cc1)C(=O)c1ccccc1	.	-13%	.	.	.
CN(Cc1ccccc1)C(=O)c1ccc(CSc2nc3cccnc3n2Cc2ccccc2)cc1	9%	0%	0%	2%	-4%
CC(C)N1C(=O)/C(=C\c2nc3ccccc3c(=O)n2-c2ccccc2)c2ccccc21	71µM*	-17%	-7%	-12%	-5%
CCCCCCCC/C=C\CCCCCCCC(=O)NCCO	1%	2%	?	7%	17%[57.1 µM]
CC(=O)Nc1ccc(C=NNc2ccc([N+](=O)[O-])cc2S(=O)(=O)Nc2ccccc2C(=O)O)cc1	?	1%	-12%	3%	-22%
CC1/C=C/C=C/C=C/C=C/C=C/C=C/C=C/C(OC2OC(C)C(O)C(N)C2O)CC2O[C@@](O)(CC(O)CC(O)C(O)CCC(O)CC(O)CC(=O)OC(C)[C@H](C)C1O)CC(O)C2C(=O)O (some centres undefined)	50µM*	.	.	.	.
O=C(Nc1nc2ccc(F)cc2s1)c1nc(S(=O)(=O)Cc2ccccc2)ncc1Cl	?	-26%	1%	-2%	3.5µM*
O=S(=O)(O)c1ccc2c(c1)-c1nc-2nc2[nH]c(nc3nc(nc4[nH]c(n1)c1ccc(S(=O)(=O)O)cc41)-c1ccc(S(=O)(=O)O)cc1-3)c1ccc(S(=O)(=O)O)cc21	25µM*	.	.	.	.
O=C(N/N=C\C=C\c1ccc([N+](=O)[O-])o1)c1cccs1	-4%	10µM*	-3%	?	7.9µM*
COc1ccc(C)cc1Nc1n[n+](-c2ccccc2)c(-c2ccc(N(C)C)cc2)s1	3%	?	0%	?	8.9µM*
O=C(C=Cc1ccccn1)c1ccccc1	20µM*	?	3%[57.1 µM]	4%	-87%[57.1 µM]
COc1ccc2c(c1)C(=O)CC2	.	-2%	19%	.	6%
COc1ccc(C(=O)NC(=S)Nc2cccnc2)cc1[N+](=O)[O-]	-9%	0%	-3%	6%	10µM*
Cc1cccc(NC(=S)NC(=O)Cc2ccccc2)c1C	21%	1%	-14%	-12%	56µM*
COc1ccc(N2C(=O)CSC23C(=O)N(CC(=O)NC2CCCCC2)c2ccccc23)cc1 (centres undefined)	23%	2%	0%	3%	20%
O=S(=O)(c1ccc(F)cc1)N1CCN(c2nc(-c3cccs3)nc3cc(Cl)ccc23)CC1	-20%	2%	7%	.	29%
SMILES	VDR inh	Vif-APOBEC3G blk	TrxR1 substrate	Vif-APOBEC3F blk	TrxR1 inh
O=C(COC(=O)C12CC3CC(CC(O)(C3)C1)C2)NCc1ccco1	-9%	1%	9%	.	5%
Cc1ccc(C(=O)CCNc2ccc(F)c(Cl)c2)o1	3%	3%	-3%	6%	56µM*
COCCNC(=O)/C(C#N)=C/c1cccs1	4%	-2%	-2%[57.1 µM]	5%	6%[57.1 µM]
CC1(C)S[C@@H]2[C@H](NC(=O)COc3ccccc3)C(=O)N2[C@@H]1C(=O)OCc1cccc2cccnc12	.	-1%	3%	.	15%
CCC/C(O)=C1\C(=O)CC(C)(C)CC1=NCCO	-8%	-1%	2%[57.1 µM]	2%	3%[57.1 µM]
Cc1noc(C)c1-c1nccc(NCc2cccnc2)n1	-18%	.	.	.	.
COc1cccc(-c2cn3c(n2)sc2cc(C(=O)NCc4ccccc4F)ccc23)c1	7%	-1%	-2%	-3%	12%
COc1cccc(NS(=O)(=O)c2cc(-c3cnc(C4CC4)o3)ccc2C)c1	15%	?	-4%[57.1 µM]	-10%	8%[57.1 µM]
CCOC(=O)c1c(-c2ccc(C)o2)csc1NC(=O)CSc1nnc(C)s1	-18%	-4%	-2%	0%	8.9µM*
CNC(=O)c1ccc2nc(-c3ccco3)c(-c3ccco3)nc2c1	?	2%	-5%	.	4µM*
O=C(C=Cc1ccccn1)c1ccccc1O	56µM*	-8%	8%[57.1 µM]	6%	-70%[57.1 µM]
Cc1ccc(S(=O)(=O)NCC(=O)N(CCc2ccccc2)CC(=O)NCc2ccco2)cc1	-19%	-7%	2%	7%	22µM*
Cc1ccc(S(=O)(=O)c2cc3ccccc3oc2=Nc2ccc3c(c2)OCO3)cc1	-21%	-18%	12%[57.1 µM]	22µM*	59%[57.1 µM]
c1nc(NC2CCNCC2)c2cc(-c3ccoc3)ccc2n1	20µM*	.	.	.	.
CN(C)c1ccc(/C=N/NC(=O)C(O)(c2ccccc2)c2ccccc2)o1	?	-1%	0%	-1%	8.9µM*
O=C(Nc1ccc([N+](=O)[O-])cc1)C(Cc1ccccc1)N1C(=O)c2cccc3cccc(c23)C1=O (centres undefined)	1%	10µM*	-3%	?	-5%
c1coc(-c2nc(-c3ccco3)c(-c3ccco3)nc2-c2ccco2)c1	40µM*	-10%	9%[57.1 µM]	?	2.8µM*
CCOC(=O)N1CCc2c(sc3c2C(=O)NC(c2ccccc2)N3)C1 (centres undefined)	-27%	-22%	6%[57.1 µM]	0%	-5%[57.1 µM]
Cc1cc(O)c(C)c2sc(N)nc12	6%	.	.	.	.
O=C(C[n+]1cccc(Br)c1)c1cccc([N+](=O)[O-])c1	.	2%	-2%	.	-36%
CCC(C)(C)C(=O)O[C@@H]1C[C@@H](C)C=C2C=C[C@H](C)[C@H](CC[C@@H]3C[C@@H](O)CC(=O)O3)[C@H]21	-7%	.	.	.	.
Cc1cc(C(=O)OCC(N)=O)c(C)n1-c1ccccc1	79µM*	-6%	5%[57.1 µM]	0%	1%[57.1 µM]
O=C1N=C(N2CCOCC2)S/C1=C\c1ccccc1OS(=O)(=O)c1ccccc1	-9%	-4%	-2%	-7%	10%
Cc1cc(NC(=O)N2CCC(CN3CCCCCC3)CC2)ccc1Br	6%	-3%	1%	-21%	-13%
C[n+]1ccnc2ccccc21	.	-15%	?	.	?
